LGR2 antag: inhibitors of bursicon-induced Drosophila LGR2 receptor cAMP signaling | HEK293 LGR2, CRE-luciferase, bursicon-stimulated, 4 h | inhibition, % at 9.99 µM | 380,000 compounds, 0.35% hits | AID 720647;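 active means drop in luminescence signal, shown as inhibition above about 50% in the replicate tests, limit read from the data, passing the limit was not always enough; inconclusive means probably only some replicates passing the limit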;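 further: agonist challenge used bursicon conditioned medium at about half maximal strength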
TROY NFkB inh: blocks TROY-dependent signaling in reporter cells; Q293 LMP1-TROYcd NF-kB luciferase reporter, 4 h; inhibition, % at 10 µM; 360,000 compounds, 0.98% hits;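 active means compounds whose plate-normalised and pattern-corrected inhibition of the luciferase reporter signal at the single screening dose is 50% or more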
EBV LMP1 NFkB: inhibitors of Epstein-Barr LMP1-induced NF-kappaB reporter; LMP1-induced NF-kappaB luciferase reporter cells, luminescence; inhibition, % at 12.5 µM; 350,000 compounds, 0.69% hits; AID 504558; in the data active means inhibition above about 41%; inconclusive means no clear call, values can overlap the other calls;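 further: 0% = neutral control wells and 100% = reference inhibitor control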
PAX8 inh HTS: PAX8 transcriptional activity inhibition. RMG-I TPO-luciferase reporter, SteadyGlo, 24 h. inhibition, % at 12.6 µM. 360,000 compounds, 1.2% hits. AID 652154;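 active means mean replicate inhibition at least 60% with every replicate also reaching 60%; inconclusive means only one of the two criteria is met; inactive means mean below 60% and not all replicates reaching 60%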;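 further: luciferase light reporting Pax8 driven TPO promoter activity; plate controls were median of neutral control wells for no effect and mitoxantrone controls for full effect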
EWS-Fli inh: EWS/Fli transcriptional activity inhibition; A673 NR0B1-luciferase reporter, viability-normalised; inhibition, % at 12.6 µM; 350,000 compounds, 0.67% hits; AID 651661;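 active means mean inhibition of at least 50% after viability correction, with every replicate also passing that limit; inconclusive means mean reaches 50% but only one of two replicates passes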;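 further: firefly luciferase signal divided by Alamar Blue viability fluorescence both relative to DMSO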
TWEAK-Fn14 inh: blocks TWEAK-Fn14 interaction in a reporter cell assay | 360,000 compounds, 2% hits | AID 1159606 | inhibition, % at 10 µM | TWEAK-stimulated Fn14 reporter cells, luciferase luminescence, 8 h; in the data active means inhibition above about 50%
* = called active by the depositor. Compounds with a hit are over-represented: about 3.1% of the library has one in this group of screens.

How did COc1ccc(CN(C)C[C@H]2OCCCC[C@@H](C)Oc3ccc(NS(=O)(=O)c4ccc(OC)cc4)cc3C(=O)N([C@H](C)CO)C[C@@H]2C)cc1 do in these assays?
LGR2 antag: -2.7; PAX8 inh HTS: -6.8; EWS-Fli inh: 5.0

What do the screens show for `Cc1ccccc1CN1CCN(C/C=C/c2ccccc2)CC1`?
TROY NFkB inh: 12.0; EBV LMP1 NFkB: 10.5; TWEAK-Fn14 inh: 58.0*

What do the screens show for `CCOC(=O)N1CCN(c2c(NCc3ccc(Cl)cc3)c(=O)c2=O)CC1`?
LGR2 antag: -4.2; TROY NFkB inh: 18.4; EBV LMP1 NFkB: 2.3; PAX8 inh HTS: 40.9; EWS-Fli inh: 52.3*; TWEAK-Fn14 inh: -11.5

Results for C/C=C/c1cccc(-c2nc(C(=O)N3CCN(C)CC3)cc3c2[C@H](CCO)N(C(=O)NC(C)C)C3)c1 ?
LGR2 antag: 1.5; PAX8 inh HTS: 7.5

Results for C[C@@H]1CCCCO[C@@H](CN(C)C(=O)CCC(F)(F)F)[C@H](C)CN([C@H](C)CO)C(=O)c2cc(NS(=O)(=O)c3cccs3)ccc2O1 ?
LGR2 antag: -2.8; PAX8 inh HTS: 25.1; EWS-Fli inh: 3.2

What do the screens show for `O=C(Nc1nc2ccc(F)cc2s1)C1=COCCO1`?
LGR2 antag: 62.8*; TROY NFkB inh: 36.2; EBV LMP1 NFkB: 51.4*; PAX8 inh HTS: 12.8; EWS-Fli inh: 68.7*; TWEAK-Fn14 inh: 85.2*

What do the screens show for `C[C@@H]1CN([C@@H](C)CO)C(=O)c2cc(NC(=O)c3ccncc3)ccc2O[C@@H](C)CCCCO[C@@H]1CN(C)C(=O)Nc1ccc(C(F)(F)F)cc1`?
LGR2 antag: -5.6; EWS-Fli inh: -6.6

Results for CCOC(=O)N1CCN(C(=O)/C(=C/c2ccc(OC)cc2)NC(=O)c2ccccc2)CC1 ?
TROY NFkB inh: 12.6; EBV LMP1 NFkB: -4.6; PAX8 inh HTS: -9.9; TWEAK-Fn14 inh: 1.6

How did O=C(NCCN1CCOCC1)[C@]1(Cc2ccccc2)N=C(c2ccc(OCCCO)cc2)O[C@@H]1c1ccccc1 do in these assays?
PAX8 inh HTS: 6.3; EWS-Fli inh: 4.4

Results for COc1ccccc1C#Cc1ccc([C@@H]2[C@@H](CO)N(C(=O)C3CCCCC3)[C@H]2C#N)cc1 ?
LGR2 antag: 17.8; PAX8 inh HTS: 85.0*; EWS-Fli inh: 10.1

What do the screens show for `O=S(=O)(Nc1ccc(F)cc1Cl)c1ccc(-c2cnc(C3CC3)o2)cc1`?
LGR2 antag: 6.5; TROY NFkB inh: 52.2*; EBV LMP1 NFkB: 11.8; PAX8 inh HTS: 28.0; EWS-Fli inh: 57.3*; TWEAK-Fn14 inh: 21.7

Results for OC[C@@H]1CN(Cc2ccccc2)C[C@H](n2cnc3c(NC4CC4)ncnc32)O1 ?
LGR2 antag: 20.2; TROY NFkB inh: -0.3; PAX8 inh HTS: -6.6; EWS-Fli inh: -7.6; TWEAK-Fn14 inh: -4.6

What do the screens show for `CCc1ccc(/C=C2\SC(=S)N(CCCC(=O)Nc3ccccn3)C2=O)cc1`?
TROY NFkB inh: 71.5*; EBV LMP1 NFkB: 51.8*; TWEAK-Fn14 inh: 40.9

How did COC(=O)C1=C(SC)N(c2ccccc2)C(c2ccccc2)CC1=O (stereo not drawn) do in these assays?
LGR2 antag: 6.7; TROY NFkB inh: -13.1; EBV LMP1 NFkB: 3.1; PAX8 inh HTS: 90.8*; EWS-Fli inh: 6.8; TWEAK-Fn14 inh: 5.2

How did Cc1ccccc1N(CC(=O)NCc1ccco1)C(=O)CCC(=O)Nc1nccs1 do in these assays?
LGR2 antag: 10.8; TROY NFkB inh: -9.5; EBV LMP1 NFkB: 2.7; PAX8 inh HTS: 13.5; EWS-Fli inh: 4.3; TWEAK-Fn14 inh: 81.5*

How did COc1ccc(S(=O)(=O)Nc2ccc3c(c2)CC(=O)N([C@@H](C)CO)C[C@H](C)[C@@H](CN(C)Cc2ccc(C(F)(F)F)cc2)O3)cc1 do in these assays?
LGR2 antag: 13.4; PAX8 inh HTS: 83.0*; EWS-Fli inh: 4.0

How did Cc1nc(NC(=O)/C=C/c2ccccc2)n[nH]1 do in these assays?
LGR2 antag: inconclusive; TROY NFkB inh: 1.4; EBV LMP1 NFkB: -45.3; PAX8 inh HTS: 43.6; EWS-Fli inh: 38.5; TWEAK-Fn14 inh: 86.2*

How did Cc1ccc(S(=O)(=O)N(C)C[C@H]2OCCCC[C@@H](C)Oc3ccc(NC(=O)CCC(F)(F)F)cc3C(=O)N([C@H](C)CO)C[C@@H]2C)cc1 do in these assays?
LGR2 antag: -14.8; PAX8 inh HTS: -9.0; EWS-Fli inh: -5.8

How did C[C@H]1CCCCO[C@H](CN(C)C(=O)CCC(F)(F)F)[C@@H](C)CN([C@@H](C)CO)C(=O)c2cc(NS(=O)(=O)c3ccc(F)cc3)ccc2O1 do in these assays?
LGR2 antag: -2.0; PAX8 inh HTS: -13.5; EWS-Fli inh: 2.4

What do the screens show for `COc1ccc(S(=O)(=O)Nc2ccc3c(c2)C(=O)N([C@@H](C)CO)C[C@H](C)[C@@H](CN(C)Cc2ccc(C(F)(F)F)cc2)OCCCC[C@@H](C)O3)cc1`?
LGR2 antag: 8.5; PAX8 inh HTS: 110.4*; EWS-Fli inh: 31.5

How did C[C@@H]1CN([C@H](C)CO)C(=O)c2cc(NC(=O)Nc3cccc4ccccc34)ccc2O[C@@H]1CN(C)CC1CCCCC1 do in these assays?
LGR2 antag: 10.2; EWS-Fli inh: 70.3*

Results for Cc1c(C(=O)NCc2ccc(C(F)(F)F)cc2)sc(=O)n1Cc1ccc(S(=O)(=O)N(C)C)cc1 ?
LGR2 antag: 12.7; TROY NFkB inh: 32.1; PAX8 inh HTS: 31.4; EWS-Fli inh: 18.6; TWEAK-Fn14 inh: 56.8*

Results for CCN(CC)c1ccc(/C=C2\C(=O)N(c3nnc(C)c(=O)[nH]3)N=C2C)cc1 ?
LGR2 antag: -0.8; TROY NFkB inh: -20.4; EBV LMP1 NFkB: 6.5; PAX8 inh HTS: 7.0; EWS-Fli inh: 18.5; TWEAK-Fn14 inh: 74.8*

What do the screens show for `O=C(CN1CCOCC1)NCC[C@H]1CC[C@H](NC(=O)Cc2ccccn2)[C@@H](CO)O1`?
LGR2 antag: -20.2; PAX8 inh HTS: -0.1; EWS-Fli inh: -4.6

Results for COc1cccc(-c2ccc3ncnc(NCc4ccc5c(c4)OCO5)c3c2)c1 ?
TROY NFkB inh: 31.3; EBV LMP1 NFkB: 21.7; PAX8 inh HTS: -11.1; EWS-Fli inh: -1.8; TWEAK-Fn14 inh: 80.3*

How did CC1(C)Cc2c(C#N)c(SCCO)nc(N3CCOCC3)c2CO1 do in these assays?
LGR2 antag: 1.3; TROY NFkB inh: -11.7; EBV LMP1 NFkB: -0.3; PAX8 inh HTS: -13.8; EWS-Fli inh: 12.9; TWEAK-Fn14 inh: -1.1

Results for CC1=CC(=O)C=C(C)C1=NOC(=O)/C=C\c1ccccc1 ?
LGR2 antag: -23.4; TROY NFkB inh: 1.9; EBV LMP1 NFkB: 7.9; PAX8 inh HTS: -17.8; EWS-Fli inh: 8.8; TWEAK-Fn14 inh: 34.5

How did Cc1cc(OCC(=O)Nc2sc3c(c2C#N)CC(C)(C)NC3(C)C)c(C(C)C)cc1Cl do in these assays?
LGR2 antag: 11.2; TROY NFkB inh: 34.8; EBV LMP1 NFkB: -17.4; PAX8 inh HTS: 6.3; EWS-Fli inh: 6.5; TWEAK-Fn14 inh: -11.6

Results for O=C(C[C@H]1CC[C@@H]2[C@H](COC[C@H](O)CN2C(=O)c2ccc3c(c2)OCO3)O1)NCCN1CCCC1 ?
LGR2 antag: -16.4; PAX8 inh HTS: -4.5

Screening data from PubChem BioAssay.
